# Source: PubChem BioAssay
# The source made the active and inactive calls. Unless noted, the rule behind the calls is not given here.
# Assays:
# [1] = resazurin metabolic signal in HepG2 cells – cell-based, resazurin fluorescence, 24 h, PK04 Diversity Set, profiling panel (AID 1172); conditions: HepG2 viability, higher = more signal; note: test concentration not given here
# [2] = budding yeast growth changes without added modifier – OD600, strain BY4716, 24 h, basal condition, primary screen (AID 1173); conditions: S. cerevisiae BY4716 growth, OD600, 24 h; higher = more signal, called active from +8 up or from −8 down
# [3] = viability profiling in MM1S myeloma cells – cell-based, resazurin fluorescence, basal, 24 h, PK04 Diversity Set, profiling panel (AID 1174); conditions: higher = more signal, called active from +8 up or from −8 down;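 note: MM1S multiple myeloma cell line; test concentration not given here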
# [4] = molecular target: Dihydroorotate dehydrogenase (quinone), mitochondrial (Plasmodium falciparum (isolate 3D7)) (UniProt Q08210); assay: inhibition of P. falciparum DHODH – biochemical, C-terminal His tag, absorbance 600 nm, primary screen (AID 1175); conditions: PfDHODH enzyme, DCIP absorbance 600 nm; higher = more signal, called active from +8 up or from −8 down;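 note: recombinant parasite enzyme with a five histidine tag at its C terminus; test concentration not given here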
# Chain of Dihydroorotate dehydrogenase (quinone), mitochondrial (Plasmodium falciparum (isolate 3D7)) (Q08210 whole entry, looked up): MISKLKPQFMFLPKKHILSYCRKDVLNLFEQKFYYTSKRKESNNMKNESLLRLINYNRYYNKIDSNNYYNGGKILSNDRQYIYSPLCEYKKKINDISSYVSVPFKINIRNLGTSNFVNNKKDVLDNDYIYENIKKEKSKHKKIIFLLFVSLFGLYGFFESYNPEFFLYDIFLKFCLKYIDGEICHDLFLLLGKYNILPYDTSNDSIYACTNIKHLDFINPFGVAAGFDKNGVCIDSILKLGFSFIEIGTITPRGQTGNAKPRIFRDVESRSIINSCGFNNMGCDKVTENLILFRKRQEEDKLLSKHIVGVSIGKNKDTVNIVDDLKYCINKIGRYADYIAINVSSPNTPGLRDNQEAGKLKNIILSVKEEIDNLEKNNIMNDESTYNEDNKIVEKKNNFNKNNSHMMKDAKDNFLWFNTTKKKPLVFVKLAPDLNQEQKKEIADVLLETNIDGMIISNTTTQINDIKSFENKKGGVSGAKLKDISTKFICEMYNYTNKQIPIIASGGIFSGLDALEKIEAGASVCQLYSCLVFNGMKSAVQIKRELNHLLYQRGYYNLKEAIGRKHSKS
# [5] = inhibition of PAO1 biofilm formation – strain PAO1, LB-PBS medium, absorbance 600 nm, primary screen (AID 1176); note: test concentration not given here; conditions: P. aeruginosa PAO1 growth/biofilm, A600, 12 h; higher = more signal
# [6] = growth modulation of vineyard yeast isolate – strain RM11-1a, OD600, basal, 24 h, primary screen (AID 1177);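 note: cultures grown under basal conditions with no added stressor; test concentration not given here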; conditions: S. cerevisiae RM11-1a growth, OD600, 24 h; higher = more signal, called active from +8 up or from −8 down
# [7] = growth of efflux-deficient E. coli DRC39 – strain DRC39, OD650, 24 h, E. coli filamentation inducers, primary screen (AID 1178);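 note: growth measured as culture turbidity by optical density at 650 nm; test concentration not given here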; conditions: E. coli DRC39 acrAB, higher = more signal, called active from +8 up or from −8 down
# [8] = growth of efflux-deficient E. coli DRC39 – strain DRC39, OD650, 48 h, E. coli filamentation inducers, primary screen (AID 1179);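 note: screen aims at cell division blockers that make cells filament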; conditions: E. coli DRC39 delta-acrAB growth, higher = more signal, called active from +8 up or from −8 down
# [9] = viability profiling in RPMI8226 myeloma cells – cell-based, resazurin fluorescence, basal, 24 h, PK04 Diversity Set, profiling panel (AID 1180); conditions: higher = more signal;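 note: RPMI8826 multiple myeloma cell line at 5000 cells per well; test concentration not given here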
# [10] = molecular target: E3 ubiquitin-protein ligase XIAP (Homo sapiens) (UniProt P98170); assay: small molecules binding XIAP protein – biophysical, small-molecule microarray, fluorescence 635 nm, primary screen (AID 1181); conditions: higher = more signal;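 note: score merges 667 nm emission and signal to noise over triplicate slides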
# Chain of E3 ubiquitin-protein ligase XIAP (Homo sapiens) (P98170 whole entry, looked up): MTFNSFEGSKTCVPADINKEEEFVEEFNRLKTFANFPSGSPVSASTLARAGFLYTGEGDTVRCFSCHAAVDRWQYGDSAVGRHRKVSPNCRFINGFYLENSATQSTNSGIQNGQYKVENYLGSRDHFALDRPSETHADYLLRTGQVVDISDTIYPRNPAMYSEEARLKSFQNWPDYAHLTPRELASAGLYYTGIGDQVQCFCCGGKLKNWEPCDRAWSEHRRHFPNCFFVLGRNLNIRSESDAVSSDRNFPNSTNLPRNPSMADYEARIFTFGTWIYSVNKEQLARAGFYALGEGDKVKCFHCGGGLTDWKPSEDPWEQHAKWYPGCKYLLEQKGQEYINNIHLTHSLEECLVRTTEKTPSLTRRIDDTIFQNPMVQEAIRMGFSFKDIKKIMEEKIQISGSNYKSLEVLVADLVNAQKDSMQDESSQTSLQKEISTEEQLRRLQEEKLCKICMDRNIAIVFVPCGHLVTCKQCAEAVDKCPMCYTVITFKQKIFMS
Structure (SMILES),z-score [1],z-score [2],z-score [3],composite z-score [4],z-score [5],z-score [6],z-score [7],z-score [8],z-score [9],composite z-score [10]
O=C1C2=CC[C@H]3C(=O)N(C4CCCCC4)C(=O)[C@H]3[C@H]2[C@H](O)[C@@H]2O[C@H]12,-3.76,-5.74 (inactive),-7.88 (inactive),-3.96 (inactive),-0.2 (inactive),-1.83 (inactive),0.0488 (inactive),-1.02 (inactive),-4.05,0.0694
CCOC(=O)[C@H](Cc1ccccc1)NC(=O)CCC1CC(OC(=O)NCc2cccc3ccccc23)CC2(CCCC(COC(=O)NCc3ccc4c(c3)OCO4)O2)O1 (stereo not given in full),-0.0973,-0.552 (inactive),-0.082 (inactive),-0.929 (inactive),-0.373 (inactive),-0.131 (inactive),1.56 (inactive),1.41 (inactive),0.922,-0.209
CON=C1c2cc(OC)ccc2O[C@H](c2cccc(OC)c2)[C@H]1O,0.291,-5.98 (inactive),0.322 (inactive),-0.469 (inactive),-0.455 (inactive),-0.175 (inactive),0.489 (inactive),0.957 (inactive),0.411,0.418
CCOC(=O)CCN1C(=O)[C@H]2[C@H]3[C@H](O)[C@H](O)CC(=NNC(=O)OCC)[C@H]3CC[C@H]2C1=O,-0.207,-1.01 (inactive),0.137 (inactive),0.519 (inactive),0.614 (inactive),0.235 (inactive),-0.216 (inactive),-0.318 (inactive),-0.0651,0.106
CON=C[C@@H](OC)[C@H](C)C=CCC(=O)OC,0.0392,-0.117 (inactive),0.293 (inactive),-0.241 (inactive),0.0738 (inactive),-0.557 (inactive),-0.311 (inactive),-2.25 (inactive),-0.274,-0.162
CC(CCC(=O)OC[C@H]1O[C@H](C#Cc2ccccc2)C=C[C@@H]1Oc1ccc(C)cc1)=NOC[C@@H](C)[C@H](OCc1ccccc1)C(C)C,0.38,0.513 (inactive),0.258 (inactive),0.615 (inactive),-0.503 (inactive),-0.222 (inactive),0.0786 (inactive),-0.931 (inactive),0.306,-0.227
C=CC[C@@H]1C=C[C@H](ON=C[C@@H](NS(=O)(=O)c2ccc(C)cc2)[C@H](C)C=CCC(=O)OC)[C@@H](CO)O1,-0.71,0.071 (inactive),-0.681 (inactive),-0.383 (inactive),0.0525 (inactive),-0.0257 (inactive),-0.251 (inactive),0.119 (inactive),-0.422,-0.231
CC(=O)OC[C@H]1O[C@H](CCON=C(C)CCN2CCCc3nc(C)c(C)cc32)C=C[C@@H]1OC(C)=O,0.0171,1.34 (inactive),-0.102 (inactive),0.245 (inactive),0.511 (inactive),1.3 (inactive),0.565 (inactive),0.16 (inactive),-0.0643,-0.0878
COC(=O)[C@H](C)NC(=O)CCC1CC(OC(=O)NCc2cccc3ccccc23)CC2(CCCC(COC(=O)NCCc3ccccc3OC)O2)O1 (stereo not given in full),-0.0725,0.526 (inactive),-0.232 (inactive),0.325 (inactive),0.639 (inactive),1.61 (inactive),0.642 (inactive),-0.0569 (inactive),-0.472,0.0932
COC(=O)[C@H](Cc1ccccc1)NC(=O)[C@@H](C)CO,-0.427,-0.462 (inactive),-0.0481 (inactive),-2.16 (inactive),0.733 (inactive),0.0469 (inactive),-1.48 (inactive),-0.84 (inactive),-0.376,0.0154
C[C@H]1C=CCC(=O)OC[C@H](C)C(=O)N2CCC[C@H]2C(=O)OC1,0.976,-0.18 (inactive),-0.0106 (inactive),-0.441 (inactive),-0.455 (inactive),0.73 (inactive),0.0678 (inactive),0.205 (inactive),0.818,-0.102
COC(=O)[C@H](C)NC(=O)CCC1CC(OC(=O)NCc2ccc3c(c2)OCO3)CC2(CCCC(COC(=O)NCc3ccccc3)O2)O1 (stereo not given in full),1.24,-0.67 (inactive),-0.731 (inactive),-0.504 (inactive),0.38 (inactive),0.479 (inactive),1.03 (inactive),0.32 (inactive),1.11,-0.205
COC(=O)CC=C[C@@H](C)[C@@H](C=NOC(C)CN1CCCCc2nc(C)c(C)cc21)OC (stereo not given in full),-0.264,-0.927 (inactive),0.0144 (inactive),0.244 (inactive),-0.0417 (inactive),-0.46 (inactive),0.324 (inactive),0.257 (inactive),-0.0511,-0.459
CC(C)CON=C1C[C@@H](O)[C@@H](O)[C@@H]2[C@@H]3C(=O)N([C@@H](C)c4ccccc4)C(=O)[C@@H]3CC[C@@H]12,-0.161,0.221 (inactive),-0.827 (inactive),0.291 (inactive),1.6 (inactive),-0.251 (inactive),-0.286 (inactive),-0.112 (inactive),-0.534,0.209
CO[C@@H]1COC(=O)[C@H](CCSC)NC(=O)CC=C[C@@H](C)COC(=O)[C@@H]2CCCN2C(=O)CC=C[C@H]1C,0.64,-0.691 (inactive),0.89 (inactive),-0.0517 (inactive),-0.92 (inactive),-0.572 (inactive),-0.0629 (inactive),-0.733 (inactive),0.652,-0.0277
C#CCCCON=C1C[C@@H](O)[C@@H](O)[C@@H]2[C@@H]3C(=O)N(CC)C(=O)[C@@H]3CC[C@H]12,-0.588,0.866 (inactive),-0.729 (inactive),-0.0526 (inactive),-0.143 (inactive),-0.0584 (inactive),-0.312 (inactive),-0.241 (inactive),-1.09,-0.114
CCOC(=O)[C@H](CC(C)C)NC(=O)CCC1CC(OC(=O)NCc2ccc3c(c2)OCO3)CC2(CCCC(COC(=O)NCCC(C)C)O2)O1 (stereo not given in full),0.54,-0.214 (inactive),1.03 (inactive),0.126 (inactive),0.462 (inactive),0.175 (inactive),1 (inactive),-0.0965 (inactive),0.497,0.0065
O=C1[C@H]2CCn3c(=O)n(-c4ccccc4)c(=O)n3[C@H]2[C@H](O)[C@@H]2O[C@H]12,-0.507,-0.251 (inactive),-0.468 (inactive),-0.106 (inactive),-0.212 (inactive),-0.303 (inactive),-0.447 (inactive),-0.489 (inactive),-0.579,-0.287
CC(CCN1CCCc2nc(C)c(C)cc21)=NO[C@H](C)c1cn([C@@H]2COC[C@H]2O)nn1,-0.537,0.593 (inactive),-0.144 (inactive),-0.0105 (inactive),-0.525 (inactive),0.836 (inactive),0.973 (inactive),0.741 (inactive),-1.6,0.0264
CCN1C(=O)[C@H]2[C@H]3[C@H](O)[C@H](O)CC(=NOCC(C)C)[C@H]3CC[C@H]2C1=O,-0.259,-0.36 (inactive),-0.929 (inactive),-0.649 (inactive),-0.225 (inactive),-0.117 (inactive),0.645 (inactive),0.568 (inactive),-0.971,-0.122
CCc1cc2c(nc1CC)CCN(CCC(C)=NOC[C@@H](C)[C@H](OCc1ccccc1)C(C)C)C2,-0.0541,-0.258 (inactive),0.0348 (inactive),-1.67 (inactive),-0.537 (inactive),-2.21 (inactive),-0.231 (inactive),-0.313 (inactive),-0.261,-0.11
CCc1cc2c(nc1CC)CCN(CCC(C)=NO[C@@H]1O[C@H](COC(C)=O)[C@@H](OC(C)=O)[C@H](OC(C)=O)[C@H]1OC(C)=O)C2,-0.11,-0.334 (inactive),0.164 (inactive),-2.7 (inactive),-0.585 (inactive),-0.567 (inactive),-1.25 (inactive),-1.82 (inactive),-0.387,0.0825
C=CC[C@@H]1C=C[C@H](ON=C(C)CCN2CCCc3nc(C)c(C)cc32)[C@@H](CO)O1,0.394,0.529 (inactive),-0.0956 (inactive),-0.267 (inactive),0.936 (inactive),0.662 (inactive),0.382 (inactive),-0.0088 (inactive),-0.0021,1.07
CCOC(=O)[C@H](Cc1ccccc1)NC(=O)CCC1CC(OC(=O)NCCc2ccc(F)cc2)CC2(CCCC(COC(=O)NCCC(C)C)O2)O1 (stereo not given in full),0.456,-0.0624 (inactive),0.129 (inactive),0.0106 (inactive),0.0737 (inactive),1.05 (inactive),0.953 (inactive),-0.203 (inactive),1.16,-0.0543
CC(CCN1CCc2nc(-c3ccccc3)c(-c3ccccc3)cc2C1)=NOC(C)CN1CCCc2nc(C)c(C)cc21 (stereo not given),-0.0686,-3.98 (inactive),-0.877 (inactive),0.417 (inactive),0.371 (inactive),-0.572 (inactive),0.798 (inactive),-0.391 (inactive),-0.469,0.326
C[C@@H](c1ccccc1)N1C(=O)[C@H]2[C@H]3[C@H](O)[C@H](O)CC(=NNC(=O)OCc4ccccc4)[C@@H]3CC[C@H]2C1=O,-0.289,0.862 (inactive),-0.465 (inactive),-0.594 (inactive),-0.155 (inactive),-0.396 (inactive),0.288 (inactive),0.476 (inactive),-0.158,-0.0749
